Where “and” joins values, the source holds several entries; their conditions need not be identical. Equal values may be shown once. Inconclusive results are not listed. More than one record can exist for a structure, and the calls need not agree. Calls of active or inactive are those of the source. The calls were made as follows, unless noted: active = hit-call score of the fitted dose curve at least 0.9, where 1 is the maximum; inconclusive = response in the unintended direction; inactive = score below 0.9.
Columns and labels:
[1] = target: Estrogen receptor beta (Homo sapiens) (UniProt Q92731); assay: OT_ER_ERbERb_1440: Odyssey Thera (OT) 24-hour HEK293T Protein-Complementation Assay for Estrogen Receptor-beta/-beta Homodimer (AID 2283380);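 also: fluorescence gain from ER beta LBD homodimer complementation read by laser scanning cytometry; scored as signal increase over DMSO baseline for both agonists and antagonists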
Chain of Estrogen receptor beta (Homo sapiens) (Q92731 whole entry, looked up, the tested form may be a part): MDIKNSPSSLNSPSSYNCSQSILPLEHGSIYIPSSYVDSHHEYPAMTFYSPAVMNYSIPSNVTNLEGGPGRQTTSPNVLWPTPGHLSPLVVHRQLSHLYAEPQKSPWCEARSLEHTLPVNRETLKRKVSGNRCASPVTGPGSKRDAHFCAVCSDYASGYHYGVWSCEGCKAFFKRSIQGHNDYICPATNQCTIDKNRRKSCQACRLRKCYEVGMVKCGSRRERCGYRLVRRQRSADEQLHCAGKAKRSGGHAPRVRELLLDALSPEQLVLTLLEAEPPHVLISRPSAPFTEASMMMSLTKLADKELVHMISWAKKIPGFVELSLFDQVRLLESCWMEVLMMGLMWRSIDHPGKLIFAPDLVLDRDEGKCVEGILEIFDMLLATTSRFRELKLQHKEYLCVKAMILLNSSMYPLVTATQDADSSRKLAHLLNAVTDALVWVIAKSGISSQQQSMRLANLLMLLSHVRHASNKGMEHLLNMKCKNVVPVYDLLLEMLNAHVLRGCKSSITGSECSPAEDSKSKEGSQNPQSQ
In short: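 HEK293T cells stably expressing human ER-beta LBD (aa 310-547) PCA homodimer pair, dosed 24 h; formaldehyde-fixed, Draq5-stained. Readout: increase in nuclear (agonist) or nuclear plus cytoplasmic (antagonist) fluorescence intensity versus DMSO, gain-of-signal fitting.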

[2] = target: Estrogen receptor (Homo sapiens) (UniProt P03372); assay: OT_ERa_GFPERaERE_0480: Odyssey Thera (OT) 8-hour HeLa Transcription Induction Assay for Estrogen Receptor (AID 2283381; active = hit-call score of the fitted dose curve at least 0.9, where 1 is the maximum; inactive = score below 0.9)
Chain of Estrogen receptor (Homo sapiens) (P03372 whole entry, looked up): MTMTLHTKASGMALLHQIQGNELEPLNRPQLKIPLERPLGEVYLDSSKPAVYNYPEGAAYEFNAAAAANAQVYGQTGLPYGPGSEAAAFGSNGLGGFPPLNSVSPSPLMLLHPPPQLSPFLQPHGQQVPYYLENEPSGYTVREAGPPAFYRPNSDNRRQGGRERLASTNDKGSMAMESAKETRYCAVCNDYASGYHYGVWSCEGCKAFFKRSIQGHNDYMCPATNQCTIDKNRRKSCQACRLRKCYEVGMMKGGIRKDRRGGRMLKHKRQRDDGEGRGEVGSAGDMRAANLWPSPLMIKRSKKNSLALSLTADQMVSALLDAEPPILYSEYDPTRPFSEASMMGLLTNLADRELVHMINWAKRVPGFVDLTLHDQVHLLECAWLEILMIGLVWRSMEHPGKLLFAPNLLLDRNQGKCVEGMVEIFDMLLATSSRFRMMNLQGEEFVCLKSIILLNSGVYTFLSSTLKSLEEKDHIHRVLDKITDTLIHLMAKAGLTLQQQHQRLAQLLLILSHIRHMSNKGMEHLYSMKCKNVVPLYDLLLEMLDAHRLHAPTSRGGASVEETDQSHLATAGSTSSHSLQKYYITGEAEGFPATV
In short: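 Fluorescent reporter signal, imaged by microscopy and scored with image-analysis algorithms, was taken 8 h after chemical dosing of HeLa cells; activity was fitted upward relative to DMSO.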

[3] = target: Estrogen receptor (Homo sapiens) (UniProt P03372); assay: OT_ERa_GFPERaERE_0120: Odyssey Thera (OT) 2-hour HeLa Transcription Induction Assay for Estrogen Receptor (AID 2283382)
In short: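 HeLa, 384-well, 2 h chemical exposure; GFP reporter induction (ERE), fluorescence microscopy; high content image analysis; positive fitting direction vs DMSO.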

[4] = target: Bile acid receptor (Homo sapiens) (UniProt Q96RI1); assay: OT_FXR_FXRSRC1_0480: Odyssey Thera (OT) 8-hour HEK293T Protein-Complementation Assay for Farnesoid X receptor/SRC-1 Co-activator (AID 2283383)
Chain of Bile acid receptor (Homo sapiens) (Q96RI1 whole entry, looked up, the tested form may be a part): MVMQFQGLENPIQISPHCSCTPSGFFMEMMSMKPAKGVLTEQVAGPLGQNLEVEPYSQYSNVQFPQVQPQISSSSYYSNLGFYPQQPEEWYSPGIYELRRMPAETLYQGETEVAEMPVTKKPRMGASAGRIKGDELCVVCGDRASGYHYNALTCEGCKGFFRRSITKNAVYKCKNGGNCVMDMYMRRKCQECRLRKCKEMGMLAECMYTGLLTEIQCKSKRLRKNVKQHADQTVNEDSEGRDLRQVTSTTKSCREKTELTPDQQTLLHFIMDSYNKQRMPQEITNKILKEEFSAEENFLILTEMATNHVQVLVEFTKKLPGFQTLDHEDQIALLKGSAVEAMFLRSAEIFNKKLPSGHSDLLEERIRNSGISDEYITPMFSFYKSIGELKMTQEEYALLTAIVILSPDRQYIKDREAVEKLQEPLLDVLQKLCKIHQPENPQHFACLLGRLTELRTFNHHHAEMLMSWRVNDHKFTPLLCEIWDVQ
In short: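 Human kidney HEK293T cells carried FXR/SRC-1 fragment-complementation constructs. Compounds were added and incubated 8 h. Reporter reassembly upon receptor–co-activator interaction was then quantified by fluorescence, with curves fitted in the positive direction relative to DMSO.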

[5] = target: Retinoic acid receptor RXR-alpha (Homo sapiens) (UniProt P19793); assay: OT_NURR1_NURR1RXRa_0480: Odyssey Thera (OT) 8-hour HEK293T Protein Complementation Assay for Nurr1/retinoid X receptor (RXR) (AID 2283385)
Chain of Retinoic acid receptor RXR-alpha (Homo sapiens) (P19793 whole entry, looked up, the tested form may be a part): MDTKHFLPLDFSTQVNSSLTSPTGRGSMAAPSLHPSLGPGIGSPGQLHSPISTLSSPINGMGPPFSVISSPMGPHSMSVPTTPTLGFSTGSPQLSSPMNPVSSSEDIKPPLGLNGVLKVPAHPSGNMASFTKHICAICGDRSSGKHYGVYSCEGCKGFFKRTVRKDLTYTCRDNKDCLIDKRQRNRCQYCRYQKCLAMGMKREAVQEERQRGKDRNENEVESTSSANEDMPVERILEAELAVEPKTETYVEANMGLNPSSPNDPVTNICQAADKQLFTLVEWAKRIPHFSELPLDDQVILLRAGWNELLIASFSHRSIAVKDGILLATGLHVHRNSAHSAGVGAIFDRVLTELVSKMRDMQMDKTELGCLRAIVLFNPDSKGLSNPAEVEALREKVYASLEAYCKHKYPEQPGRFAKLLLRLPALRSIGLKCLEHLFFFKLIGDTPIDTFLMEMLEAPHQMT
In short: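 8 h compound exposure, HEK293T; Nurr1/RXRα fragment complementation; fluorescence intensity; positive fitting direction vs DMSO baseline.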

[6] = target: Peroxisome proliferator-activated receptor gamma (Homo sapiens) (UniProt P37231); assay: OT_PPARg_PPARgSRC1_0480: Odyssey Thera (OT) 8-hour Protein-Complementation Assay for Peroxisome Proliferator-activated Receptor Gamma / SRC-1 Co-activator (AID 2283387);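 also: nuclear to cytoplasmic split Venus YFP fluorescence ratio reporting PPARg SRC-1 interaction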
Chain of Peroxisome proliferator-activated receptor gamma (Homo sapiens) (P37231 whole entry, looked up, the tested form may be a part): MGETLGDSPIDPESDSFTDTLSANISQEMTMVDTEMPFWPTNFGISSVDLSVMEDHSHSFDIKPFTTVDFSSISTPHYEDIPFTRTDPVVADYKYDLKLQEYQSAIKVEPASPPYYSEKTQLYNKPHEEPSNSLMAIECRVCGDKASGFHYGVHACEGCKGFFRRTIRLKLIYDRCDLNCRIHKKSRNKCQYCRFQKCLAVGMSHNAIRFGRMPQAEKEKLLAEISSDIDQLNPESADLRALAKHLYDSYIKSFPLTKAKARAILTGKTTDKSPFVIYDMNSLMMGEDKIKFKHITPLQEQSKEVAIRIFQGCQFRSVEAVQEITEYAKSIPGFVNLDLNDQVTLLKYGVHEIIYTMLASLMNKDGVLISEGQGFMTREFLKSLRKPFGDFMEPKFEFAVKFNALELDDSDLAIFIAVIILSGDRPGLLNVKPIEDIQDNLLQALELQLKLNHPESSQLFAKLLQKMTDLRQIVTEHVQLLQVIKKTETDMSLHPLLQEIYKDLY
In short: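 Protein-fragment complementation of split Venus YFP reports PPARg/SRC-1 interaction in HEK293T (transfected 48 h before treatment), exposed 8 h. Readout: N/C fluorescence ratio at 488 nm from imaging, Draq5 for segmentation, positive fit relative to DMSO.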

[7] = target: mouse Estrogen Receptor alpha (Era), Esr1 (gene 13982) (UniProt P19785); assay: NVS_NR_mERa: NovaScreen (NVS) Nuclear Receptor Binding Assay for mouse Estrogen Receptor alpha (Era) (AID 2283378);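 also: hit means loss of bound radioligand signal relative to DMSO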
In short: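 Measurements come from scintillation counting after filtration, taken 18 hours after chemicals were added to a cell-free mouse Era preparation with radioligand. Screening was duplicate at 25 uM, with concurrent positive and negative controls and confirmatory concentration series for actives.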

[8] = target: Peroxisome proliferator-activated receptor gamma (Homo sapiens) (UniProt P37231); assay: OT_PPARg_PPARgSRC1_1440: Odyssey Thera (OT) 24-hour Protein-Complementation Assay for Peroxisome Proliferator-activated Receptor Gamma/ SRC-1 Co-activator (AID 2283388);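 also: nuclear to cytoplasmic ratio of reconstituted Venus YFP fluorescence in fixed imaged cells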
In short: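 Cells carrying the PPARg/SRC-1 fragment-complementation reporter receive compound for 24 hours, are fixed and counterstained with Draq5, then imaged. Increased nuclear relative to cytoplasmic YFP fluorescence above DMSO baseline indicates binding activity.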

[9] = CEETOX_H295R_OHPROG: CeeTox H295R High-throughput Steroidogenesis Assay for OH-Progesterone (OHPROG) (AID 2283435; active = hit-call score of the fitted dose curve at least 0.9, where 1 is the maximum; inactive = score below 0.9;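 as to AC50: 17alpha-hydroxyprogesterone secreted into medium measured by HPLC-MS/MS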); details: actives raise or lower the signal
In short: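 H295R, 10 uM forskolin prestim 48 h; cmpd in 0.1% DMSO 48 h; medium MTBE-extracted, HPLC-MS/MS for OH-progesterone; 7-pt std curve; bidirectional fit vs DMSO; MTT viability, chemicals diluted until viability >/=70%.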

[10] = CEETOX_H295R_PROG: CeeTox H295R High-throughput Steroidogenesis Assay for Progesterone (PROG) (AID 2283442; active = hit-call score of the fitted dose curve at least 0.9, where 1 is the maximum; inactive = score below 0.9;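 as to AC50: human H295R adrenal cells primed with 10 µM forskolin before dosing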); details: actives raise or lower the signal
In short: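 Measured analyte is progesterone secreted by H295R cells at 48 h of chemical treatment, following 10 uM forskolin priming. Quantitation used HPLC-MS/MS against a 7-point standard curve; cytotoxicity was checked by MTT absorbance.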

[11] = target: Bile acid receptor (Homo sapiens) (UniProt Q96RI1); assay: OT_FXR_FXRSRC1_1440: Odyssey Thera (OT) 24-hour HEK293T Protein-Complementation Assay for Farnesoid X receptor/SRC-1 Co-activator (AID 2283384)
In short: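 Compounds are applied to human kidney HEK293T cells expressing bait and prey fused to reporter protein fragments; after 24 h, reconstituted reporter fluorescence is measured. Activity is fitted as signal gain over DMSO.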

[12] = read-out: Tumor necrosis factor receptor superfamily member 6 (Homo sapiens) (UniProt P25445); assay: LTEA_HepaRG_FAS: Life Technologies and Expression Analysis (LTEA) Assay for Fas cell surface death receptor (FAS) using HepaRG (AID 2283447; active = hit-call score of the fitted dose curve at least 0.9, where 1 is the maximum; inactive = score below 0.9); details: mRNA level, 48 h; actives raise or lower the signal
In short: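 Differentiated human HepaRG cells, pre-cultured 48 h, were exposed in duplicate for 48 h to 8-point half-log concentrations (top 100 uM, 0.5% DMSO) in serum-free induction medium; FAS mRNA measured by qRT-PCR, normalized to ACTB/GAPDH/POLR2A, bidirectional fit versus DMSO.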

[13] = read-out: Fatty acid synthase (Homo sapiens) (UniProt P49327); assay: LTEA_HepaRG_FASN: Life Technologies and Expression Analysis (LTEA) Assay for Fatty Acid Synthase (FASN) using HepaRG (AID 2283448; active = hit-call score of the fitted dose curve at least 0.9, where 1 is the maximum; inactive = score below 0.9); details: mRNA level, 48 h; actives raise or lower the signal
In short: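 FASN expression changes, up or down relative to 0.5% DMSO, were measured by qRT-PCR in human HepaRG cells after 48 h treatment with chemicals at eight concentrations (half-log steps from 100 uM).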

[14] = target: Retinoic acid receptor RXR-alpha (Homo sapiens) (UniProt P19793); assay: OT_NURR1_NURR1RXRa_1440: Odyssey Thera (OT) 24-hour HEK293T Protein Complementation Assay for Nurr1/retinoid X receptor (RXR) (AID 2283386)
In short: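 Interaction of Nurr1 with RXRα brings fused reporter fragments together in human HEK293T cells, restoring a functional reporter. Fluorescence intensity is measured 24 h after chemical treatment, and values are analysed in the positive direction against DMSO.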

[15] = CEETOX_H295R_11DCORT: CeeTox H295R High-throughput Steroidogenesis Assay for 11-Deoxycortisol (11DCORT) (AID 2283432; active = hit-call score of the fitted dose curve at least 0.9, where 1 is the maximum; inactive = score below 0.9;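 also: 11-deoxycortisol secreted into the medium measured by LC-MS/MS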); details: actives raise or lower the signal
In short: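 Human adrenal H295R cells were prestimulated with 10 uM forskolin for 48 h, then exposed to test chemical (0.1% DMSO final) for 48 h. Medium 11-deoxycortisol was quantified by MTBE extraction and HPLC-MS/MS; bidirectional fitting relative to DMSO.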

[16] = CEETOX_H295R_CORTIC: CeeTox H295R High-throughput Steroidogenesis Assay for Corticosterone (CORTIC) (AID 2283437; active = hit-call score of the fitted dose curve at least 0.9, where 1 is the maximum; inactive = score below 0.9;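 also: corticosterone secreted into medium quantified by mass spectrometry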); details: actives raise or lower the signal
In short: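 H295R cells were prestimulated 48 h with 10 uM forskolin, then exposed 48 h to test chemical in 0.1% DMSO. Medium corticosterone was MTBE-extracted and quantified by HPLC-MS/MS; bidirectional fit versus DMSO baseline.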

[17] = CEETOX_H295R_CORTISOL: CeeTox H295R High-throughput Steroidogenesis Assay for Cortisol (AID 2283438; active = hit-call score of the fitted dose curve at least 0.9, where 1 is the maximum; inactive = score below 0.9;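 also: cortisol secreted into medium quantified by LC-MS/MS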); details: actives raise or lower the signal
In short: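 Forskolin 10 uM 48 h prestim → test cmpd in DMSO (0.1% final) 48 h → medium MTBE-extracted → LC-MS/MS cortisol vs 7-pt std curve. Gain/loss of signal fitted vs DMSO. MTT viability in same wells.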

[18] = CEETOX_H295R_ESTRADIOL: CeeTox H295R High-throughput Steroidogenesis Assay for Estradiol (AID 2283440; active = hit-call score of the fitted dose curve at least 0.9, where 1 is the maximum; inactive = score below 0.9;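 also: estradiol secreted into medium quantified by LC-MS/MS after dansyl derivatisation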); details: actives raise or lower the signal
In short: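 Readout is estradiol in conditioned medium, quantified by reverse-phase HPLC-MS/MS against a 7-point standard curve. Cells: H295R, forskolin-stimulated, then dosed 48 h in 0.1% DMSO; activity fitted in both directions relative to DMSO.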

[19] = CEETOX_H295R_ESTRONE: CeeTox H295R High-throughput Steroidogenesis Assay for Estrone (AID 2283441; active = hit-call score of the fitted dose curve at least 0.9, where 1 is the maximum; inactive = score below 0.9;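 also: estrone secreted into medium measured by LC-MS/MS after dansyl derivatization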); details: actives raise or lower the signal
In short: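 H295R cells prestimulated 48 h with 10 uM forskolin, then exposed 48 h to chemicals in 0.1% DMSO final; estrone in medium extracted with MTBE, dansyl-derivatized, quantified by HPLC-MS/MS; bidirectional fitting versus DMSO, viability by MTT.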

[20] = CEETOX_H295R_ANDR: CeeTox H295R High-throughput Steroidogenesis Assay for Androstenedione (ANDR) (AID 2283436; active = hit-call score of the fitted dose curve at least 0.9, where 1 is the maximum; inactive = score below 0.9); details: actives raise or lower the signal
In short: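 H295R human adrenal cells (passages ≤10) were exposed to test chemicals for 48 h; androstenedione in medium was MTBE-extracted and quantified by HPLC-MS/MS against a 7-point standard curve. Bidirectional fitting used DMSO as baseline.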

Measured: AC50

Chain of Fatty acid synthase (Homo sapiens) (P49327 whole entry, looked up): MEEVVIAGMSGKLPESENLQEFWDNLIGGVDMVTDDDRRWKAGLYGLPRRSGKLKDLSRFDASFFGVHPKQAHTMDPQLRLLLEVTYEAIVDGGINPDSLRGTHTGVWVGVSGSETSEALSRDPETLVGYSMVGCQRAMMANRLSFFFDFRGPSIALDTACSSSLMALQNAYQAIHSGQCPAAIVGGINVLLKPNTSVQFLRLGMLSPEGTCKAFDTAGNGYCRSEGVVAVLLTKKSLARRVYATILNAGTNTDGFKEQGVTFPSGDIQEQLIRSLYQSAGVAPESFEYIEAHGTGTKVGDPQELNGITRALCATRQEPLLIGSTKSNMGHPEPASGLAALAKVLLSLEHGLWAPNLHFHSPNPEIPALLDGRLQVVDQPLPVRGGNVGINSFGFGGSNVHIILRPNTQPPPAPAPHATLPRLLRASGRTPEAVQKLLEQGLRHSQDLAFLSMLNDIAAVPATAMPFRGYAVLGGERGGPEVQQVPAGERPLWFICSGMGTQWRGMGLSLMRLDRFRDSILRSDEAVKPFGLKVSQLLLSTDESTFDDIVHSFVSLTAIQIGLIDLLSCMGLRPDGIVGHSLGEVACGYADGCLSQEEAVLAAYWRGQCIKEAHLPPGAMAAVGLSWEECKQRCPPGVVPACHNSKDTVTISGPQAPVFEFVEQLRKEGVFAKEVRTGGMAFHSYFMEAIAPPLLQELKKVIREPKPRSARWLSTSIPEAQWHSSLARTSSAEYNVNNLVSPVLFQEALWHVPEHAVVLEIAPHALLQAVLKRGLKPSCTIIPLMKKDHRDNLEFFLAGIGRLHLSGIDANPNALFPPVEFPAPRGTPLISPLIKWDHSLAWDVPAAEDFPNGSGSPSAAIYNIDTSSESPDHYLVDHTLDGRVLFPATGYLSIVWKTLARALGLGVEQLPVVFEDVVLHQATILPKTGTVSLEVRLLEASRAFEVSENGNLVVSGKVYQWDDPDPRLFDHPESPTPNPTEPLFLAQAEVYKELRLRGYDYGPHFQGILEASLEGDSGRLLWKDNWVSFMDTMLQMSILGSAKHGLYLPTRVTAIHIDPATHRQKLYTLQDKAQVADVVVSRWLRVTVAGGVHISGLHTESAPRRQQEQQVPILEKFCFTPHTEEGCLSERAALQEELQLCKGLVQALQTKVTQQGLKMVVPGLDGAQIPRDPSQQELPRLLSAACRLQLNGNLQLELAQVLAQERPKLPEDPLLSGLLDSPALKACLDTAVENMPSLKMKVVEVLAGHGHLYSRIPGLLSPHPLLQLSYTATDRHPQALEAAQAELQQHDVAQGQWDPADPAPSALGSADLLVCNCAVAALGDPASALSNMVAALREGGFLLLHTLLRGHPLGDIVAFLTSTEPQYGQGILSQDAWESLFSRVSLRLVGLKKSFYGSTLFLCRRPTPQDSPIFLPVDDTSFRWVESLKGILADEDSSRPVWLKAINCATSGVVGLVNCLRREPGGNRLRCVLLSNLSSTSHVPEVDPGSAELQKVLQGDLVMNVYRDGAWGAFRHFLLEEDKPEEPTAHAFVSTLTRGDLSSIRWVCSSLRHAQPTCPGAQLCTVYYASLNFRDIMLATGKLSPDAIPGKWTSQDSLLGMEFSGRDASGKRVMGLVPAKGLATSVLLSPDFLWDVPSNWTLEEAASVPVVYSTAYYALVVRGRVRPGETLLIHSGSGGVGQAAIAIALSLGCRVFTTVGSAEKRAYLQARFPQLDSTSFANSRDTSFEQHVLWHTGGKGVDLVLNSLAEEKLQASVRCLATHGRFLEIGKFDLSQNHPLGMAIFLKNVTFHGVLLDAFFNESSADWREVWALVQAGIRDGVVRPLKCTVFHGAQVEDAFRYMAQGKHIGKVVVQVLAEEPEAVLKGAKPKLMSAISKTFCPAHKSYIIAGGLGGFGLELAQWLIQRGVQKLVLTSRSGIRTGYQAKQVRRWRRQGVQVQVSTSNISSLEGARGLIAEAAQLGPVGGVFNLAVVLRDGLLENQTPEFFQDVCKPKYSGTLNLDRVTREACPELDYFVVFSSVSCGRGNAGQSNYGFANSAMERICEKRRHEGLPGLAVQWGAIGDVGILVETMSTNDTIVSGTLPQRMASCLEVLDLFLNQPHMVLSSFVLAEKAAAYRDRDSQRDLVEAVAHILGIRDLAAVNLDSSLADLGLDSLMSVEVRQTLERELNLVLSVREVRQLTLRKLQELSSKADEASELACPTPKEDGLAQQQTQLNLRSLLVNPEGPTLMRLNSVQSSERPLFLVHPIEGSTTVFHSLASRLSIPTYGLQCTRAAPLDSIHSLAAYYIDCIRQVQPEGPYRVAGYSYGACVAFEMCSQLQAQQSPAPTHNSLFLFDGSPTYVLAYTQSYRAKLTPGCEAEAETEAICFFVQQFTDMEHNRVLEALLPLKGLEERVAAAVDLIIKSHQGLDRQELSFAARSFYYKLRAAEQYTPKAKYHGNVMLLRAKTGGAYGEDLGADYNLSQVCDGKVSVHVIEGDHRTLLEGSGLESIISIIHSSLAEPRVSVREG

OCc1ccco1
inactive: [1] | [2] | [3] | [4] | [5] | [6]

CC(C)OC(=O)Nc1ccccc1
inactive: [2] | [3] | [5] | [6] | [8] | [9] | [10]
active: [7] 5.18 µM

C=CC(=O)OCCCCCC(C)C
inactive: [7] | [1] | [2] | [3] | [4] | [11] | [6] | [12] | [13]

Clc1ccc(COC(Cn2ccnc2)c2ccc(Cl)cc2Cl)cc1 (configuration not stated)
inactive: [7] | [1] | [3] | [6] | [8]
active: [2] 63.8 µM | [5] 11.2 µM | [14] 11.6 µM

CC1(C)CCC(Cc2ccc(Cl)cc2)C1(O)Cn1cncn1 (configuration not stated)
inactive: [7] | [2] | [3] | [5] | [14] | [6]
active: [4] 24.3 µM | [11] 31.6 µM | [9] 0.0959 µM | [10] 0.0359 µM

CCC(=O)C(CC(C)N(C)C)(c1ccccc1)c1ccccc1 (configuration not stated)
inactive: [1] | [2] | [3] | [4] | [11] | [5] | [14] | [6] | [12] | [13]

CNC(=O)O/N=C/C(C)(C)S(C)=O (configuration not stated)
inactive: [1] | [2] | [3] | [4] | [5] | [14] | [6] | [8]

CCN1CCC2(CC1)COc1cc3c(cc12)N(C(=O)c1ccc(-c2ccc(-c4nnc(C)o4)cc2C)cc1)CC3
inactive: [1] | [2] | [3] | [6] | [8] | [12]
active: [7] 0.174 µM | [13] 29.9 µM

CC(C)(c1ccccc1)c1ccc(O)c(C(C)(C)c2ccccc2)c1
inactive: [7] | [1] | [2] | [3] | [6] | [8] | [12]

C[C@]12CC[C@H](O)CC1=CC[C@@H]1[C@@H]2CC[C@]2(C)C(=O)CC[C@@H]12
active: [7] 2.17 µM | [1] 3.34 µM | [15] 41.1 µM | [9] 1.13 µM | [17] 7.72 µM
inactive: [5] | [14] | [8] | [16] | [18] | [19] | [10]

CCOP(=S)(OCC)Oc1nc(Cl)c(Cl)cc1Cl
active: [4] 35.1 µM | [11] 76.4 µM | [5] 83.4 µM and 71 µM | [14] 85.3 µM | [15] 94.9 µM | [20] 60.7 µM | [17] 81.6 µM | [10] 39.3 µM
inactive: [7] | [1] | [2] | [3] | [14] | [6] | [8] | [9] | [16] | [18] | [19] | [12] | [13]

C=CC#N
inactive: [7] | [1] | [2] | [5] | [6] | [8]

O=C(Nc1ccc2[nH]ccc2c1)c1cc2cc(F)ccc2n1Cc1cccc(F)c1
active: [15] 3.48 µM | [9] 0.124 µM | [17] 4.26 µM | [10] 4.84 µM | [13] 24.3 µM
not listed: [5] | [7] | [11] | [14] | [20]
inactive: all other assays above

NNC(=S)NN
inactive: [1] | [2] | [3] | [14] | [6] | [8] | [18] | [19]
active: [7] 0.0993 µM | [9] 50 µM | [10] 50 µM

CCC[CH2][Sn]([CH2]CCC)([CH2]CCC)[O]C(=O)c1ccccc1
inactive: [7] | [2] | [14] | [6]
active: [8] 0.0331 µM

O=C(CCl)CCl
inactive: [7]

C=C(C)C#N
inactive: [1] | [2] | [3] | [4] | [14]

Cn1sc(Cl)cc1=O
inactive: [1] | [2] | [3] | [4] | [11] | [5] | [14] | [6] | [8] | [12] | [13]

[O-][Cl+2]([O-])O
inactive: [1] | [2] | [3] | [4] | [11] | [6]
